The nature of assay [1]: small molecules captured by biotinylated probe aFSTL3 – biochemical, small-molecule microarray, fluorescence 635/667, stem cell growth factor project, primary screen (AID 1064).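 Also: measures binding of the biotinylated anti-FSTL3 antibody to printed compounds.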 To be noted: higher = more signal.
Assay [2] is described as follows: binders from COS7 lysate, DM2A8 probe, primary screen, torsin A project, cell lysate, small-molecule microarray, fluorescence 635/667 (AID 1065). To be noted: higher = more signal, COS7 lysate expressing mutant human TOR1A.
A short description of assay [3]: small molecules captured by biotinylated probe aFGF2 – biochemical, small-molecule microarray, fluorescence 635/667, stem cell growth factor project, primary screen (AID 1067).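 Also: measures binding of biotinylated aFGF2 protein to printed compounds on slides; z-score merges feature fluorescence and signal-to-noise across triplicate slides.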 To be noted: higher = more signal.
A short description of assay [4]: small molecules captured by biotinylated probe aFGF10 – biochemical, small-molecule microarray, fluorescence 635/667, stem cell growth factor project, primary screen (AID 1071).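 Also: score merges 667 nm spot intensity and signal to noise from triplicate slides.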 To be noted: higher = more signal.
The target of assay [5] is Neurogenic locus notch homolog protein 2 (Homo sapiens) (UniProt Q04721). The assay is described as follows: small molecules binding Notch2 protein – biochemical, small-molecule microarray, 635 nm fluorescence, stem cell growth factors, primary screen (AID 1073). To be noted: higher = more signal.
Chain of Neurogenic locus notch homolog protein 2 (Homo sapiens) (Q04721 whole entry, looked up, canonical isoform): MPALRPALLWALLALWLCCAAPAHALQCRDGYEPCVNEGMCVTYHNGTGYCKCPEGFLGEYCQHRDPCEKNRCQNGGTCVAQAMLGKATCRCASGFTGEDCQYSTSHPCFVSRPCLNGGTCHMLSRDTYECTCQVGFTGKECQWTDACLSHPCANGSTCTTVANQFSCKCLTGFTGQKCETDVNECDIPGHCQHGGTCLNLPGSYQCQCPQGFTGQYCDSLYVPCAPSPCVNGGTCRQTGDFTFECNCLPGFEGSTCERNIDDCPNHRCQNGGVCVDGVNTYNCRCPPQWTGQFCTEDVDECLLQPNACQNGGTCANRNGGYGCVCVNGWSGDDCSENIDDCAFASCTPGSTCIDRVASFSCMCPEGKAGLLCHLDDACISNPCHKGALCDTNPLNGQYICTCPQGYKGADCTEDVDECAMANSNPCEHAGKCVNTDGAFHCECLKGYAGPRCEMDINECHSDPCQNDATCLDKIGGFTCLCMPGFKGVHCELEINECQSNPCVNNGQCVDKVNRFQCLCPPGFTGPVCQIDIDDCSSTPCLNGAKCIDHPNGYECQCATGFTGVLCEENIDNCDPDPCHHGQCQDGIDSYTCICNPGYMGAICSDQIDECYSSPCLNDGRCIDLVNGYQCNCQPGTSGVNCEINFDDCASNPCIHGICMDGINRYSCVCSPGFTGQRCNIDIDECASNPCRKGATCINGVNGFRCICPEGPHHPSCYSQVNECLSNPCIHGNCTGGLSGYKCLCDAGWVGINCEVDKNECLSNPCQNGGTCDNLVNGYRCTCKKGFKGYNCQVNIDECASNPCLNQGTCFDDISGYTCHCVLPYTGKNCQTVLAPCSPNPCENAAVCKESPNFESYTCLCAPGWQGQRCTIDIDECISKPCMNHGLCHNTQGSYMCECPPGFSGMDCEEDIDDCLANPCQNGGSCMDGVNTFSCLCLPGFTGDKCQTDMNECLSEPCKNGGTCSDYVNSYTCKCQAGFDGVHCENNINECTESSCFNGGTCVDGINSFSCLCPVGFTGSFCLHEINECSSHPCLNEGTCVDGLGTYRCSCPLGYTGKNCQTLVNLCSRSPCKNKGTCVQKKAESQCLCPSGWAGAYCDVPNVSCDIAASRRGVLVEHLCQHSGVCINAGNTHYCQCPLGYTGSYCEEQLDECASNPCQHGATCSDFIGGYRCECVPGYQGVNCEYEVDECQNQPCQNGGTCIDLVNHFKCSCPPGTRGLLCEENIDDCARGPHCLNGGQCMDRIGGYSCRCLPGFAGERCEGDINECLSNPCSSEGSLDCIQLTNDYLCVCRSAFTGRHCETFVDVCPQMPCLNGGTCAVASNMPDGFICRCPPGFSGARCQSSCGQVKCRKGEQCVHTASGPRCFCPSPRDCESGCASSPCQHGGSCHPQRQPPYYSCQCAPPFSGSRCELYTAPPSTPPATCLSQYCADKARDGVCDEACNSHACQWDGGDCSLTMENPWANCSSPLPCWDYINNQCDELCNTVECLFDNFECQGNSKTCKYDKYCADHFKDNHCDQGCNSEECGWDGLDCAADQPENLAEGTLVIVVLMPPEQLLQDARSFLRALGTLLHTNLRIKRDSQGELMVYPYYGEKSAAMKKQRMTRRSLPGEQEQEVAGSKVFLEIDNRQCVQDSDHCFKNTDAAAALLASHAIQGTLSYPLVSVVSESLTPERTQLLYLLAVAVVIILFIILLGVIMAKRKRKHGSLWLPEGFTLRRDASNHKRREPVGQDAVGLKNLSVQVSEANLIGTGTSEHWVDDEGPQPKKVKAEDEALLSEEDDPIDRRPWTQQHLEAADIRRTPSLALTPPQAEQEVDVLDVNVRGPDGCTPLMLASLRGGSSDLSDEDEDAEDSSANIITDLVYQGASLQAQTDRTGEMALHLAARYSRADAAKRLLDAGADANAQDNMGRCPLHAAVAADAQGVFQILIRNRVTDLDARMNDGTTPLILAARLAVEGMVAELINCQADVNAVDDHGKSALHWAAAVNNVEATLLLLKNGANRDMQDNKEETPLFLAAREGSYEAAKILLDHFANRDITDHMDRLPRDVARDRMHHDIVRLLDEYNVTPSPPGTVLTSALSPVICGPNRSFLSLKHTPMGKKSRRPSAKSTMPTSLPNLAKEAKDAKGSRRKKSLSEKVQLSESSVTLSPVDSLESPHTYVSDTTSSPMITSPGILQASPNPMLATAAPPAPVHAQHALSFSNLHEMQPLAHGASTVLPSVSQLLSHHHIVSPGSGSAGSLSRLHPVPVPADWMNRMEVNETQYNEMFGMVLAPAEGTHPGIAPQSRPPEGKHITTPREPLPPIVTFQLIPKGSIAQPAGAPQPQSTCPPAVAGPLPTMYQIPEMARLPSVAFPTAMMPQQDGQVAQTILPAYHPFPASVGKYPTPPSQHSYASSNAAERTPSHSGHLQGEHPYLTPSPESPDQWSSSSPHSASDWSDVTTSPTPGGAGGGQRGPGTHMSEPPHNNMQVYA
For assay [6], the target named is Pro-neuregulin-1, membrane-bound isoform (Homo sapiens) (UniProt Q02297). The assay is described as follows: small molecules binding neuregulin-1 protein – biochemical, small-molecule microarray, fluorescence 635/667, psychiatric disease protein project, primary screen (AID 1075).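 Also: score combines 667 nm spot fluorescence with signal to noise.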 To be noted: NRG1 binding, 635 nm fluorescence, higher = more signal.
Chain of Pro-neuregulin-1, membrane-bound isoform (Homo sapiens) (Q02297 whole entry, looked up, the tested form may be a part, canonical isoform): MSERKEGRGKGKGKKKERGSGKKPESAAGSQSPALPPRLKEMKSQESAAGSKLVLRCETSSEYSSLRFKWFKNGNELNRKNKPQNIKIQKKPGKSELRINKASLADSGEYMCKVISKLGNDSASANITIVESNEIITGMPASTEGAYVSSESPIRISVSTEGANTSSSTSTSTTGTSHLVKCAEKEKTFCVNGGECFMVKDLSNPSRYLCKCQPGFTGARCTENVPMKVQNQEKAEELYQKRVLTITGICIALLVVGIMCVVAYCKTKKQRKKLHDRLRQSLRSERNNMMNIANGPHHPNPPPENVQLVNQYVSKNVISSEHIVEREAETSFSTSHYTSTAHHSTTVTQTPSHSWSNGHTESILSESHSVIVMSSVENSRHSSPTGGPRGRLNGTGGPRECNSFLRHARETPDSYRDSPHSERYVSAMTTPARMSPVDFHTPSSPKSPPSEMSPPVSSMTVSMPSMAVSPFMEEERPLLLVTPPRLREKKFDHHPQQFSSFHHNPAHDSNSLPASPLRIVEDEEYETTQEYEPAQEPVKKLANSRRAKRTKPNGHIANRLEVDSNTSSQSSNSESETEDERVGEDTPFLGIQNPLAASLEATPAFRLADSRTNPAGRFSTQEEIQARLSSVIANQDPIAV
Assay [7] relates to Neuregulin-1 EGF-like domain. The assay is described as follows: small molecules binding NRG1 EGF domain – biochemical, small-molecule microarray, 635 nm fluorescence, primary screen (AID 1081).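 Also: binding of the protein to compounds printed on small-molecule microarray slides.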 To be noted: higher = more signal.
Assay [8] is described as follows: FRG1 expression reporter modulators in myotubes – cell-based, C2C12 myotubes, firefly/Renilla luciferase, luminescence, FRG1 inhibition for FSHD, primary screen (AID 1084). To be noted: FRG1 promoter luciferase, higher = more signal, called active from +8 up or from −8 down.
The nature of assay [9]: small molecules captured by biotinylated probe aFST – biochemical, small-molecule microarray, fluorescence 635/667, stem cell growth factor project, primary screen (AID 1086).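 Also: score merges 667 nm fluorescence with signal-to-noise of each printed compound spot.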 To be noted: higher = more signal.
Assay [10] in a line: binders of probe aHhip on microarray, primary screen, stem cell growth factor project, biochemical, small-molecule microarray, fluorescence 635/667 (AID 1087).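 Also: score merges spot fluorescence at 667nm with spot signal to noise ratio.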 To be noted: higher = more signal.
Assay [11] relates to PRMT1 (protein arginine N-methyltransferase 1). In words: small molecules binding arginine methyltransferase PRMT1 – biochemical, small-molecule microarray, 635 nm fluorescence, primary screen (AID 1088).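 Also: binding of Prmt1 protein to compounds spotted on small-molecule microarray slides.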 To be noted: higher = more signal.
Assay [12] can be described thus: growth effects on S. cerevisiae YJM789 – YJM789 clinical isolate, OD600, 24 h, basal, primary screen (AID 1089).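 Also: growth of clinical yeast isolate S. cerevisiae YJM 789 seeded 1000 cells per well; test concentration not given here.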 To be noted: higher = more signal, called active from +8 up or from −8 down.
A short description of assay [13]: S. pombe growth modifiers, basal conditions – strain 972, OD600, 24 h, no modulator, primary screen (AID 1090).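 Also: basal condition with compound alone and no growth modifier present; test concentration not given here.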 To be noted: S. pombe 972 growth, higher = more signal, called active from +8 up or from −8 down.
Assay [14] in a line: budding yeast growth modifiers under rapamycin – strain BY4716, OD600, 96 h, primary screen (AID 1091). Also: test concentration not given here. To be noted: S. cerevisiae BY4716 + rapamycin, higher = more signal, called active from +8 up or from −8 down.
Assay [15] has as its target Torsin-1A-interacting protein 2 (Homo sapiens) (UniProt Q8NFQ8). In words: small molecules binding lysate-expressed LULL1 – cell lysate, human LULL1 lysate, 635/667 nm fluorescence, primary screen (AID 1092).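 Also: score merges per-feature 667 nm fluorescence with signal-to-noise.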 To be noted: small-molecule microarray, hLULL1 lysate binding, 635 nm fluorescence; higher = more signal.
Assay [16] can be described thus: optical density change of DRC41 E. coli – strain DRC41, OD650, 24 h, E. coli filamentation project, primary screen (AID 1093).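 Also: MC1000 strain lacking acrAB efflux and sulA so SOS filamentation is blocked; test concentration not given here.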 To be noted: E. coli DRC41 growth, higher = more signal, called active from +8 up or from −8 down.
Assay [17] is described as follows: probe aLefty2 binding to arrayed compounds – biochemical, biotinylated probe, 635/667 nm fluorescence, primary screen (AID 1094).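 Also: score merges spot fluorescence near 667 nm with spot signal-to-noise ratio.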 To be noted: small-molecule microarray, higher = more signal.
Assay [18] relates to Noggin (protein binding on small-molecule microarray). The assay is described as follows: small molecules binding Noggin protein – biochemical, 635/667 nm fluorescence, primary screen (AID 1095).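 Also: score merges 667 nm feature fluorescence with signal to noise over triplicate slides.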 To be noted: 635 nm fluorescence, higher = more signal.
The target of assay [19] is Neurogenic locus notch homolog protein 3 (Homo sapiens) (UniProt Q9UM47). The assay is described as follows: small molecules binding NOTCH3 protein – biochemical, 635/667 nm fluorescence, primary screen (AID 1096). To be noted: small-molecule microarray, 635 nm fluorescence, higher = more signal.
A short description of assay [20]: probe aEGFR binding to arrayed compounds – biochemical, biotinylated probe, 635/667 nm fluorescence, primary screen (AID 1097).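 Also: probe is a biotinylated anti-EGFR antibody binding compounds printed on slides; score combines fluorescence near 667 nm and signal to noise of each spot.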 To be noted: small-molecule microarray, higher = more signal.

The structures appear in SMILES notation. Activity calls are given as the source filed them.

Data on five compounds can be found in PubChem BioAssay.

Chain of Torsin-1A-interacting protein 2 (Homo sapiens) (Q8NFQ8 whole entry, looked up): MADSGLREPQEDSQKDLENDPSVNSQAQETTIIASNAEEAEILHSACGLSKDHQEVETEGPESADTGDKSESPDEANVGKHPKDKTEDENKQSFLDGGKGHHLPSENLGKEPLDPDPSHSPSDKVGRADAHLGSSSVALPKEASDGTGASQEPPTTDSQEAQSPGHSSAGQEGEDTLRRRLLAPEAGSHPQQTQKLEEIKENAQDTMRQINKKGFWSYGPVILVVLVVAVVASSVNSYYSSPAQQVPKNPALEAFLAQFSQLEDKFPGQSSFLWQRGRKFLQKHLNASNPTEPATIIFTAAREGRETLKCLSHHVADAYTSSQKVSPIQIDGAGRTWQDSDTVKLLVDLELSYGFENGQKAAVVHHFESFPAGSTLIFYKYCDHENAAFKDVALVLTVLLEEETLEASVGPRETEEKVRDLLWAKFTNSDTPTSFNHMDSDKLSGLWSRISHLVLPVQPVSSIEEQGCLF

On to `CC(C)CNC(=O)[C@@]1(Cc2ccccc2I)c2ccccc2C(=O)N(C2CCCCC2)[C@H]1c1ccc(CO)cc1`, for which the composite z-score came to 0.654 in assay [1]; 1.26 in assay [2]; 0.162 in [3]; 0.685 in [4]; 0.142 in [5]; 0.925 in [6]. Further, the composite z-score is 1.05 in assay [7]; 0.481 in [9]; 0.702 in assay [10]; 1.57 in assay [11]; 1.28 in assay [15]; 0.164 in assay [17]. The results for the composite z-score in assay [18], in [19] and in assay [20] were -0.235, 0.497 and 0.0066, respectively. Further, the z-score in [8] is -3.41 (inactive); in [12] it was -1.32 (inactive); in assay [13] it was -0.597 (inactive); in [14] it was 0.153 (inactive); in assay [16], -0.518 (inactive).

Regarding `O=C1O[C@@H](c2ccccc2)[C@@H](c2ccccc2)N2[C@@H](c3ccccc3OCCO)[C@]3(C(=O)Nc4ccc(C#CC5=CCCCC5)cc43)[C@@H](C(=O)N3CCCCCCC3)[C@H]12`, the composite z-score in assay [1] came out at 3.71; in [2] it was 2.23; in [3], 0.978; in [4], 1.14; in assay [5] it was 1.65; in assay [6], 2.07. Further, the composite z-score in assay [7] stood at 1.07; in [9] it was 3.59; in assay [10], 3.84; in assay [11], 1.53; in [15], 4.38; in assay [17] it was 1.74. Also, the composite z-score came out at 1.88 in assay [18], 1.02 in assay [19] and 1.34 in [20]. For the same compound, the z-score was -0.27 (inactive) in [8]; 1.1 (inactive) in assay [12]; -0.354 (inactive) in assay [13]; 2.02 (inactive) in assay [14]; -0.641 (inactive) in assay [16].

Take `CC1(C)[C@@H]2CC(C(O)C3C=CC4C(=O)N(Cc5ccccc5)C(=O)C4N3n3cnnc3)=C[C@H]1C2` (stereo not given in full): the composite z-score in assay [1] was -0.0224; in assay [2], 0.839; in assay [3], 0.0119; in [4], 0.959; in assay [5], 1.33; in [6] it was 1.56. The composite z-score in [7] stood at 1.39; in [9] it was 1.06; in assay [10], 0.0053; in assay [11], 1.29; in [15] it was 3.12; in assay [17], 0.104. The composite z-score amounted to 0.458 in assay [18], 0.791 in assay [19] and 0.0564 in [20]. Moreover, the z-score in [8] is 0.349 (inactive); in [12], 0.0365 (inactive); in assay [13], 1.57 (inactive); in assay [14], 1.38 (inactive); in [16], -0.117 (inactive).

With `C=CC(=C)[C@H]1Oc2ccccc2S(=O)(=O)N2CCC[C@@H]12`, the composite z-score is 0.289 in assay [1]; 0.196 in assay [2]; -0.116 in assay [3]; -0.185 in assay [4]; -0.128 in assay [5]; -0.57 in assay [6]. Further, the composite z-score in assay [7] is -0.595; in assay [9], 0.303; in assay [10], -0.329; in assay [11], -1.3; in assay [15] it was -0.562; in assay [17] it was 0.0189. The composite z-score was 0.518 in assay [18], -0.406 in assay [19] and -0.152 in assay [20]. Moreover, the z-score in [8] was -0.0188 (inactive); in assay [12], -0.946 (inactive); in [13], -2.71 (inactive); in assay [14], -0.601 (inactive); in [16] it was -0.504 (inactive).

`COC(=O)[C@@]1(Cc2ccccc2)[C@H]2c3cc(C(=O)N(C)C)n(Cc4ccsc4Br)c3C[C@H]2CN1C(=O)c1ccccc1`: the composite z-score in assay [1] amounted to 0.102; in assay [2], 0.106; in assay [3], 0.215; in assay [4], 0.746; in [5] it was 1.61; in assay [6], 0.823. Further, the composite z-score in [7] was 1.12; in assay [9] it was 1.67; in assay [10], -0.113; in [11] it was -0.481; in assay [15], 3.32; in assay [17] it was 0.313. For the same compound, the composite z-score stood at 0.0244 in assay [18], 1.05 in assay [19] and 0.196 in assay [20]. The z-score in assay [8] was 0.332 (inactive); in [12], 1.04 (inactive); in [13], 1.17 (inactive); in [14], 2.66 (inactive); in [16], 0.166 (inactive).
